Lassa entry inh: blocks Lassa virus binding to or entry into cells; Potency, µM (titrated, usually from 37.9 µM), inactives show at the top dose activity change, negative = inhibition, most hits filed as inhibitors; Lassa virus pseudotype entry inhibition, cell reporter; 300,000 tested, 1.2% active; calls by dose curve; tested in HEK293 cells; note: potency is the fitted concentration of half-maximal effect; % is set by controls: 0 for no effect and ±100 for the full control effect; nearly all actives have a fitted effect of over 50% in size
HCV inhibitor: inhibitors of hepatitis C virus infection; AID 651820; Huh7.5.1 HCVcc-Cre infection, luciferase reporter, 44 h; 340,000 tested, 3.4% active; Potency, µM (titrated, usually from 41.8 µM), for the others: top-dose activity change, negative = inhibition, actives largely listed as inhibitors; active = well fitted inhibition curve with a large enough effect; inconclusive = small, poorly fitted or top-dose-only effect, or another doubt; inactive = no such curve, though single readings can be large or run the other way; note: potency is the fitted concentration of half-maximal effect; % is set by controls: 0 for no effect and ±100 for the full control effect
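1,000 cells/well; 4 h culture; + compound; + HCVcc-Cre (~0.5 moi); 44 h; luciferase substrate, RT 15 min; read 15 sec.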
Shiga toxin inh: Shiga toxin inhibition | inhibition, % at 38.7 µM | Vero cells, Shiga toxin protein synthesis inhibition reporter | 290,000 tested, 9.2% active; in the data active = inhibition mostly above about 28%, no sharp cut-off; inactive = mostly below about 43%; note: 0% is about no effect
MARV entry inh: blocks Marburg virus binding to or entry into cells | Marburg virus pseudotyped entry inhibition, cell reporter | Potency, µM (doses to about 37.8 µM), for inactives: at the highest dose activity change, negative = inhibition, actives largely listed as inhibitors | 300,000 tested, 1.8% active; calls by dose curve; tested in HEK293 cells; note: potency is the fitted concentration of half-maximal effect; % is set by controls: 0 for no effect and ±100 for the full control effect
FMDV antiviral: antivirals against foot and mouth disease virus. FMDV antiviral cell-based qHTS. Potency, µM (titrated, usually from 57.9 µM), inactives show top-dose activity change, negative = inhibition, hits mostly inhibitors. 410,000 tested, 1.2% active. AID 1159524; calls by dose curve; tested in HEK293T cells; note: read-out not given here; potency is the fitted concentration of half-maximal effect; % is set by controls: 0 for no effect and ±100 for the full control effect; nearly all actives have a fitted effect of over 45% in size
CHX counter: counter-screen for Shiga toxin inhibitors: cycloheximide protein synthesis inhibition; AID 2314; 300,000 tested, 12% active; cell reporter, cycloheximide protein synthesis inhibition counterscreen; max response, %; in the data active = max response mostly above about 13%, no sharp cut-off; inactive = mostly below about 14%; note: read at 38.3 µM for the half of the compounds with a filed dose; 0% is about no effect
An asterisk follows results filed as active; ! = a repeat was not active; [ ] = another dose, or the depositor's remark. Sampled rows, rich in hits. Any-hit rate of the full collection: about 13%.

How did CCC(=O)NC(Cc1ccccc1)c1nc2ccccc2[nH]1 (configuration not stated) do in these assays?
HCV inhibitor: 7.3%; Shiga toxin inh: 10.8; FMDV antiviral: 18.9%; CHX counter: 12.4

Results for CCOC(=O)c1[nH]c2ccc(OC)cc2c1NC(=S)N1CCN(c2ccccc2)CC1 ?
Lassa entry inh: -2.0%; HCV inhibitor: 2.8%; Shiga toxin inh: 12.8; MARV entry inh: 15.0%; FMDV antiviral: inconclusive; CHX counter: 13.6

What do the screens show for `CC(Oc1ccc(Cl)cc1Cl)c1nc(-c2ccc(NC(=O)c3cccnc3)cc2)no1` (configuration not stated)?
Lassa entry inh: inconclusive; HCV inhibitor: 11.2µM*!; Shiga toxin inh: -4.5; MARV entry inh: 11.2µM*; FMDV antiviral: 28.2µM*; CHX counter: -2.4

How did O=S(=O)(Nc1cccc(-c2ccc(N3CCCCCC3)nn2)c1)c1ccc(F)cc1 do in these assays?
Lassa entry inh: inconclusive; HCV inhibitor: inconclusive; Shiga toxin inh: 84.6*; MARV entry inh: -24.9%[46.1 µM]; FMDV antiviral: 31.6%; CHX counter: 42.7*

How did Cc1ccc2[nH]c(=O)c(CN(Cc3ccccc3)Cc3nnnn3C3CCCC3)cc2c1 do in these assays?
Lassa entry inh: -38.1%; HCV inhibitor: inconclusive; Shiga toxin inh: 91.5*; MARV entry inh: 18.3µM*; FMDV antiviral: 35.3%; CHX counter: 40.1*

Results for N#Cc1nc(-c2ccc(F)cc2)oc1NCc1ccco1 ?
HCV inhibitor: inconclusive; Shiga toxin inh: 85.9*; FMDV antiviral: 34.9%; CHX counter: 13.0*

What do the screens show for `COCCN(C(=O)CSc1nc2ccc(Cl)cc2[nH]1)c1c(N)n(Cc2ccccc2)c(=O)[nH]c1=O`?
Lassa entry inh: -23.0%; Shiga toxin inh: -3.4; MARV entry inh: 6.2%; FMDV antiviral: -19.0%; CHX counter: -3.0

Results for CCCOc1cccc(OCC(=O)Nc2nc3ccccc3[nH]2)c1 ?
Lassa entry inh: -0.7%; HCV inhibitor: 4.2%; Shiga toxin inh: 55.2; MARV entry inh: 1.3%; FMDV antiviral: 7.0%; CHX counter: 16.7

What do the screens show for `Cc1n[nH]c(C)c1S(=O)(=O)N1CCCC(C(=O)Nc2nccs2)C1` (configuration not stated)?
Lassa entry inh: -0.6%; HCV inhibitor: -11.7%; Shiga toxin inh: -11.5; MARV entry inh: inconclusive; FMDV antiviral: 0.3%; CHX counter: -3.5

Results for COc1cccc2c1N(C)C(=O)CC21C=CC(=O)C=C1 ?
Shiga toxin inh: 8.6; CHX counter: 3.5

What do the screens show for `Cc1ccc(NC(=S)N2CCCC2)cc1C`?
Lassa entry inh: 27.4%[46.1 µM]; HCV inhibitor: -2.2%; Shiga toxin inh: 32.9; MARV entry inh: inconclusive; FMDV antiviral: -1.6%; CHX counter: 25.0*

Results for Cc1ccc(NC(=S)c2ccncc2)cc1 ?
HCV inhibitor: inconclusive; Shiga toxin inh: 4.8; FMDV antiviral: -14.2%; CHX counter: 17.8

What do the screens show for `Cc1ccc(NC(=O)c2cccnc2)cc1C`?
Lassa entry inh: 5.1%[46.1 µM]; HCV inhibitor: 3.3%; MARV entry inh: inconclusive; FMDV antiviral: 15.5%; CHX counter: 19.1*

Results for NS(=O)(=O)c1nn2cc(-c3ccccc3)nc2s1 ?
Shiga toxin inh: 59.3*; FMDV antiviral: 9.0%; CHX counter: 19.2*

How did c1ccc(CCc2nc(-c3ccccc3)no2)cc1 do in these assays?
Lassa entry inh: inconclusive; HCV inhibitor: 9.6%; Shiga toxin inh: 128.6*; MARV entry inh: -1.8%; FMDV antiviral: 58.1%; CHX counter: 34.5*

How did N/C(=N\OC(=O)Cc1cccs1)c1cccc([N+](=O)[O-])c1 do in these assays?
Lassa entry inh: inconclusive; HCV inhibitor: -4.4%; Shiga toxin inh: 43.9*; MARV entry inh: 20.8%; FMDV antiviral: 17.8%; CHX counter: 25.6*

Results for COc1ccc(CNC(=O)C2CCN(c3nc(OC)nc(OC)n3)CC2)cc1 ?
Lassa entry inh: -1.8%; HCV inhibitor: -11.4%; Shiga toxin inh: -10.2; MARV entry inh: inconclusive; CHX counter: -3.8

Source: PubChem (National Center for Advancing Translational Sciences (NCATS))
